PubChem BioAssay (NCI)
Compounds without any hit were thinned out: in the full panel of roughly 83,000, 20% have a hit.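 In brief: 96-well plates, 48 h treatment, single concentration, percent growth endpoint.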 Unmarked numbers belong to inactive results. The source made the active and inactive calls. Rule for the calls: active = growth percent below 10; inactive = the rest.

test system: HCC-2998 colon; assay: NCI-60 one-dose screen, 48 h (100 = growth as untreated, 0 = no growth, -100 = all killed); conditions: 10 µM unless noted

SMILES	growth
COc1cc(-c2nc(-c3nc4ccc(Cl)cc4[nH]3)cc3c2[nH]c2ccccc23)cc(OC)c1OC	68.7%
Cc1c(C(N)=O)sc2c1c(=O)n(Cc1ccccc1)c1nnc(Nc3ccccc3)n21	110%
CCCCCCCC[C@@H](O)CC(=O)N[C@@H](CC(N)=O)C(=O)N[C@@H](CCC(N)=O)C(=O)N[C@@H](CC(=O)c1cc(C)cc(O)c1C(=O)c1c(O)cccc1O)CC(C)C	-72.6% (active)
COc1cc(/C(C#N)=C/c2ccc3c(c2OC)OCO3)cc2c1OCO2	12.8%
COc1ccc(Nc2[nH]n3c(=O)cc(C)nc3c2C(N)=O)c(OC)c1	108%
Fc1ccc(Nc2nc(NCCNc3ccnc4cc(Cl)ccc34)nc(N3CCOCC3)n2)cc1	-51.2% (active)
CN(C)c1oc(C2OC2c2ccccc2)nc1C#N (stereo not drawn)	97.3%

test system: KM12 colon; assay: as above; conditions: 10 µM unless noted

SMILES	growth
COc1ccc(-c2c(N)n[nH]c2-c2cc3c(c(OC)c2OC)OCO3)cc1	99.9%
COc1cc(-c2nn(-c3cccc(NC(=O)c4cccc(C(F)(F)F)c4)c3)cc2-c2ccncc2)ccc1Cl	13.4%
Clc1ccc(-c2nc3ccccc3s2)cc1Cl	97.1%
Fc1ccc(CNCCNc2ncnc3c2cnn3-c2ccccc2)cc1	107%
COc1ccc(-n2c(=O)sc3c(Cl)nc(C)nc32)c(OC)c1	90%
O=C(O)c1nc(-c2ccccc2)oc1N1CCOCC1	88.9%
Cn1c(=O)c2[nH]c(C3CC=CCC3)nc2n(C)c1=O (stereo not drawn)	108%
COc1ccc(C2C=C(c3ccc(N)cc3)N=C3SC=CN32)cc1OC (stereo not drawn)	99.5%
O=S(=O)(NCCNc1nccc(-c2c(-c3ccc(O)cc3)nc3sccn23)n1)c1cccc2ccccc12	109%
O=S(=O)(NCCNc1nccc(-c2c(-c3ccc(F)cc3)nc3sccn23)n1)c1ccc(F)cc1	76.5%
COc1ccc(/C=C2\CN(Cc3cn(CCNc4ccnc5cc(Cl)ccc45)nn3)C/C(=C\c3ccc(OC)c(OC)c3)C2=O)cc1OC	-35.7% (active)
Cc1ccc(S(=O)(=O)c2nc(-c3ccccc3)oc2S(C)(=O)=O)cc1	76.4%
COc1ccc(C2=Nn3c(nnc3-n3nc(C)cc3C)SC2)cc1	10%
O=C(O)/C=C/C(=O)c1ccc(Cl)cc1	106%
Cc1ccc(S(=O)(=O)NCCNc2nccc(-c3c(-c4ccc(O)cc4)nc4sccn34)n2)cc1	100%
C=C1CCC[C@]2(C)CCC[C@H](C)[C@@H](OC(C)=O)[C@@H]3OC(=O)C(=C)[C@@H]3C[C@H]1O2	79.4%

SMILES	growth
Cc1cc(N)n(S(=O)(=O)c2oc(-c3ccccc3)nc2C#N)n1	101%
COc1ccc(-c2cc3c(OC)c(OC)c(OC)cc3oc2=O)cc1	21.9%
COc1ccc(OC)c(C2OC(c3ccc4ccccc4c3O)=NN2C(C)=O)c1 (stereo not drawn)	60.1%
Cc1ccc(NS(=O)(=O)c2cc(C)ccc2C)cc1	16.2%
COc1cc(-c2nn(-c3cccc(NC(=O)c4ccccc4)c3)cc2-c2ccncc2)ccc1Cl	12.3%
O=C(Nc1cccc(-n2cc(-c3ccncc3)c(-c3ccc(Cl)c(O)c3)n2)c1)Nc1ccc(Cl)c(Cl)c1	8.15% (active)
O=S(=O)(NCCNc1nccc(-c2c(-c3cccc(O)c3)nc3sccn23)n1)c1ccc(F)cc1	56.6%
O=C(Nc1ccc2c(c1)OCCO2)C(=O)c1c[nH]c2ccccc12	10.8%
CCCCCCCC/C=C/CCCCCCCC1=NC(C)(C)CN1C(C)(C)CO	-91.5% (active)
COc1ccc(-n2c(=S)sc3c(Cl)nc(C)nc32)c(OC)c1	25.4%
CCOC(=O)c1cn2c3c(cc(C)cc3c1=O)C(=O)/C(=C/c1ccccc1)C2	102%
CN(C)CC(C(=O)c1ccccc1)c1ccccc1 (stereo not drawn)	10.8%
NC(=O)CCCN1C/C(=C\c2ccccc2)C(=O)c2ccccc21	101%
COc1ccc(Nc2nn3c(C)cc(C)nc3c2C(=O)Nc2ccc(C)cc2)c(OC)c1	100%
COc1cc(-c2nn(-c3cccc(NC(=O)c4ccc(Cl)c(C(F)(F)F)c4)c3)cc2-c2ccncc2)ccc1Cl	28.8%
